Experimental findings from PubChem BioAssay are described below.

The source made the active and inactive calls. Unless noted, how the calls were made is not given here.

Assay [1] in a line: resazurin metabolic signal in HepG2 cells – cell-based, resazurin fluorescence, 24 h, PK04 Diversity Set, profiling panel (AID 1172). Further: test concentration not given here. The settings on record: HepG2 viability, higher = more signal. (Resazurin is reduced to fluorescent resorufin, in cell work by metabolically active cells.)
A short description of assay [2]: budding yeast growth changes without added modifier – OD600, strain BY4716, 24 h, basal condition, primary screen (AID 1173). As to conditions: S. cerevisiae BY4716 growth, OD600, 24 h; higher = more signal, called active from +8 up or from −8 down.
Assay [3] can be described thus: viability profiling in MM1S myeloma cells – cell-based, resazurin fluorescence, basal, 24 h, PK04 Diversity Set, profiling panel (AID 1174).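 Further: MM1S multiple myeloma cell line; test concentration not given here.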 The settings on record: higher = more signal, called active from +8 up or from −8 down.
Assay [4] addresses Dihydroorotate dehydrogenase (quinone), mitochondrial (Plasmodium falciparum (isolate 3D7)) (UniProt Q08210). Briefly: inhibition of P. falciparum DHODH – biochemical, C-terminal His tag, absorbance 600 nm, primary screen (AID 1175).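 Further: recombinant parasite enzyme with a five histidine tag at its C terminus; test concentration not given here.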 The settings on record: PfDHODH enzyme, DCIP absorbance 600 nm; higher = more signal, called active from +8 up or from −8 down.
A short description of assay [5]: inhibition of PAO1 biofilm formation – strain PAO1, LB-PBS medium, absorbance 600 nm, primary screen (AID 1176). Further: test concentration not given here. The settings on record: P. aeruginosa PAO1 growth/biofilm, A600, 12 h; higher = more signal.
Assay [6] is described as follows: growth modulation of vineyard yeast isolate – strain RM11-1a, OD600, basal, 24 h, primary screen (AID 1177).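 Further: cultures grown under basal conditions with no added stressor; test concentration not given here.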 The settings on record: S. cerevisiae RM11-1a growth, OD600, 24 h; higher = more signal, called active from +8 up or from −8 down.
A short description of assay [7]: growth of efflux-deficient E. coli DRC39 – strain DRC39, OD650, 24 h, E. coli filamentation inducers, primary screen (AID 1178).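 Further: growth measured as culture turbidity by optical density at 650 nm; test concentration not given here.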 As to conditions: E. coli DRC39 acrAB, higher = more signal, called active from +8 up or from −8 down.
Assay [8] in a line: growth of efflux-deficient E. coli DRC39 – strain DRC39, OD650, 48 h, E. coli filamentation inducers, primary screen (AID 1179).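 Further: screen aims at cell division blockers that make cells filament.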 The settings on record: E. coli DRC39 delta-acrAB growth, higher = more signal, called active from +8 up or from −8 down.
Assay [9] can be described thus: viability profiling in RPMI8226 myeloma cells – cell-based, resazurin fluorescence, basal, 24 h, PK04 Diversity Set, profiling panel (AID 1180).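 Further: RPMI8826 multiple myeloma cell line at 5000 cells per well; test concentration not given here.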 As to conditions: higher = more signal.
Assay [10] deals with E3 ubiquitin-protein ligase XIAP (Homo sapiens) (UniProt P98170). The assay is described as follows: small molecules binding XIAP protein – biophysical, small-molecule microarray, fluorescence 635 nm, primary screen (AID 1181).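 Further: score merges 667 nm emission and signal to noise over triplicate slides.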 The settings on record: higher = more signal.
E3 ubiquitin-protein ligase XIAP (Homo sapiens), sequence (P98170 whole entry, looked up): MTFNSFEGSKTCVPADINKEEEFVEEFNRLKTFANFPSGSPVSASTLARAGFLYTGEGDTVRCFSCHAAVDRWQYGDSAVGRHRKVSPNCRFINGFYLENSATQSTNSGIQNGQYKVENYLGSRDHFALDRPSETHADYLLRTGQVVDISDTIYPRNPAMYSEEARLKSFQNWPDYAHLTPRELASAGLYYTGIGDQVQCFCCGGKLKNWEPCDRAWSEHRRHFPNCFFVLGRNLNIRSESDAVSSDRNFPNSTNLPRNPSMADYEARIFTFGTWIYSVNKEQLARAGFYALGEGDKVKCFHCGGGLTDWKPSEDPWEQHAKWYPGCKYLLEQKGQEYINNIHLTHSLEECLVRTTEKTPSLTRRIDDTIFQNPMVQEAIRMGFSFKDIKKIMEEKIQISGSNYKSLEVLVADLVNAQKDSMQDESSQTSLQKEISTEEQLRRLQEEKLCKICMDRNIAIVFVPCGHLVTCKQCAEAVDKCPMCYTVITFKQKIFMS

Dihydroorotate dehydrogenase (quinone), mitochondrial (Plasmodium falciparum (isolate 3D7)), sequence (Q08210 whole entry, looked up): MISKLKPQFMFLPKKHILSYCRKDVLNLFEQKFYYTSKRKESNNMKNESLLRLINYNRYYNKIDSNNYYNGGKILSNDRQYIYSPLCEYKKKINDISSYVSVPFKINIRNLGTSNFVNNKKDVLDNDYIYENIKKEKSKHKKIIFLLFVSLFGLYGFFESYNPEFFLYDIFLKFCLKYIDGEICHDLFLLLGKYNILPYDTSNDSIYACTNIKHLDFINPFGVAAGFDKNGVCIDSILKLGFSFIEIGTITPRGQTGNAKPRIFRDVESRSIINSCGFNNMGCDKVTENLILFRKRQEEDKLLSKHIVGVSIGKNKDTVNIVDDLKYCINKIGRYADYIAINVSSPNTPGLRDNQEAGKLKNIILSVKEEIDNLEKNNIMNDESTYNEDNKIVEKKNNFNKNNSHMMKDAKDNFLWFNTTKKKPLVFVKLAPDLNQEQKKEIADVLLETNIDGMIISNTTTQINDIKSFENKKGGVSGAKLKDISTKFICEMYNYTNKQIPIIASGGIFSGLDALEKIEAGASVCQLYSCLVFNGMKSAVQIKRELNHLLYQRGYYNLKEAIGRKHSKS

On to `CCN(CC)c1ccc(N2CC=CC34O[C@@H]5/C=C\CCC(C)OC(=O)C5[C@H]3C(=O)N(CCO)[C@@H]4C2=O)cc1` (stereo not given in full), for which the z-score in assay [1] was -0.68; in [2], -0.958 (inactive); in [3], -0.742 (inactive); in [5], -0.593 (inactive); in [6], -0.481 (inactive); in [7] it was -0.736 (inactive). Also, the z-score is -0.949 (inactive) in assay [8] and -0.833 in assay [9]. Further, the composite z-score is 0.543 (inactive) in assay [4] and 0.283 in assay [10].
Regarding `COC(=O)[C@@]1(Cc2ccc(OC)cc2)[C@H]2c3cc(C(=O)N(C)C)n(CCc4c[nH]c5ccc(O)cc45)c3C[C@H]2CN1C(=O)c1ccccc1`, the z-score in assay [1] is -0.855; in [2] it was 1.29 (inactive); in assay [3] it was -1.64 (inactive); in assay [5], 0.15 (inactive); in assay [6], 0.599 (inactive); in [7] it was -0.135 (inactive). Moreover, the figures for the z-score in [8] and in assay [9] were 0.301 (inactive) and -2.36, respectively. Moreover, the composite z-score in [4] was -0.568 (inactive); in assay [10], 0.201.
With `COC(=O)C(CC#Cc1ccc2c(c1)[C@]1(C(=O)N2)[C@H](C(=O)O)[C@H]2C(=O)O[C@H](c3ccccc3)[C@H](c3ccccc3)N2[C@@H]1c1ccccc1OCCO)C(=O)OC`, the z-score in assay [1] was 0.289; in [2], -0.307 (inactive); in [3], 0.0819 (inactive); in assay [5], 2.07 (inactive); in assay [6], 2.55 (inactive); in assay [7], 0.698 (inactive). Besides, the z-score in [8] is 0.202 (inactive); in assay [9] it was -4.42. Moreover, the composite z-score in assay [4] was -18.9 (active); in assay [10], -0.0673.
As for `C[C@@H]1ON(c2ccc(C(=O)OC(C)(C)C)cc2)[C@H](c2ccc(Br)cc2)[C@H]1C(=O)N1C(=O)OC[C@H]1Cc1ccccc1`, the z-score in [1] was 0.318; in assay [2], 0.0743 (inactive); in assay [3], 0.652 (inactive); in [5], 0.224 (inactive); in [6], 0.538 (inactive); in assay [7] it was 0.488 (inactive). In addition, the figures for the z-score in assay [8] and in [9] were 0.46 (inactive) and 1.23, respectively. For the same molecule, the composite z-score in [4] was 0.315 (inactive); in assay [10], -0.16.
For `CC(C)(C)OC(=O)CC[C@]1(C(=O)O)N=C(c2ccc(OCCCO)cc2)O[C@H]1c1ccccc1`, the z-score in assay [1] was 1.29; in [2] it was -0.739 (inactive); in assay [3], 0.904 (inactive); in assay [5] it was -0.76 (inactive); in assay [6] it was -0.279 (inactive); in [7] it was 0.419 (inactive). The z-score in assay [8] is 1.3 (inactive); in assay [9], 1.65. In addition, the composite z-score in assay [4] is -14.3 (active); in assay [10], -0.0594.
Consider `COCCOC(=O)N1C(=O)[C@@]2(c3cc(C#CC4(O)CCCCCC4)ccc31)[C@H](C(N)=O)[C@H]1C(=O)O[C@H](c3ccccc3)[C@H](c3ccccc3)N1[C@@H]2c1ccccc1OCCO`, for which the z-score was -1.85 in [1]; 0.707 (inactive) in assay [2]; -7.01 (inactive) in assay [3]; 1.68 (inactive) in assay [5]; 2.26 (inactive) in assay [6]; -0.735 (inactive) in [7]. The z-score is -0.719 (inactive) in assay [8] and -6.48 in assay [9]. Besides, the results for the composite z-score in [4] and in assay [10] were 1.34 (inactive) and -0.229, respectively.
Consider `COc1ccccc1CN1C(=O)c2ccccc2[C@@H](C(=O)NC(C)C)[C@@H]1c1ccc(CO)cc1`, for which the z-score in assay [1] was 1.1; in assay [2] it was -0.186 (inactive); in [3] it was 1.1 (inactive); in assay [5], -0.963 (inactive); in assay [6], -0.108 (inactive); in assay [7], 0.686 (inactive). The z-score is 0.0549 (inactive) in assay [8] and 1.17 in assay [9]. The values for the composite z-score in assay [4] and in assay [10] were -0.469 (inactive) and 0.0251, respectively.
For `Cc1c(NC(=O)/C(C#N)=C/C=C/c2ccccc2[N+](=O)[O-])c(=O)n(-c2ccccc2)n1C`, the z-score in assay [1] is -1.25; in [2], -0.0708 (inactive); in assay [3], -0.729 (inactive); in [5], -0.6 (inactive); in assay [6], -0.061 (inactive); in assay [7] it was 1.06 (inactive). In addition, the z-score was -0.241 (inactive) in [8] and -1.73 in assay [9]. Further, the composite z-score in assay [4] was 0.512 (inactive); in assay [10], -0.0172.
On to `CCOC(=O)C1=C[C@@H](c2ccccc2)N(S(=O)(=O)c2ccc(C)cc2)[C@H]1c1cccc(Cl)c1`, for which the z-score in assay [1] is -0.663; in [2], 1.7 (inactive); in assay [3] it was -0.848 (inactive); in assay [5], -0.169 (inactive); in [6] it was 2.1 (inactive); in assay [7] it was -0.823 (inactive). The z-score in assay [8] was -0.777 (inactive); in [9], -1.64. For the same molecule, the composite z-score in assay [4] is -0.184 (inactive); in assay [10] it was -0.221.
Take `C=CC[C@@]1(C(=O)O)N=C(c2ccc(OCCCO)cc2)O[C@@H]1c1ccccc1`: the z-score was 1.53 in assay [1]; -1.07 (inactive) in assay [2]; 0.753 (inactive) in assay [3]; -0.568 (inactive) in assay [5]; 0.0596 (inactive) in [6]; -0.0277 (inactive) in assay [7]. Besides, the figures for the z-score in assay [8] and in [9] were 1.2 (inactive) and 1.4, respectively. The composite z-score in assay [4] is 0.977 (inactive); in assay [10], 0.559.
For `COCCCNC(=O)[C@]1(Cc2ccccc2N=[N+]=[N-])N=C(c2ccc(OCCCO)cc2)O[C@@H]1c1ccccc1N=[N+]=[N-]`, the z-score in assay [1] was -2.52; in assay [2] it was 0.298 (inactive); in assay [3], -3 (inactive); in assay [5] it was 1.07 (inactive); in assay [6] it was 0.315 (inactive); in assay [7], 0.342 (inactive). Further, the z-score in assay [8] was -0.435 (inactive); in assay [9], -2.76. In addition, the composite z-score in assay [4] is -0.282 (inactive); in assay [10] it was -0.0332.
`CC(C)CN1C(=O)[C@@]2(Cc3ccccc31)c1ccccc1C(=O)N(Cc1ccccc1C(F)(F)F)[C@H]2c1ccc(CO)cc1`: the z-score is 0.869 in [1]; -1.94 (inactive) in [2]; -0.696 (inactive) in assay [3]; -0.103 (inactive) in assay [5]; -2.06 (inactive) in [6]; 0.897 (inactive) in assay [7]. Moreover, the z-score in assay [8] was 1.72 (inactive); in assay [9] it was 0.478. Moreover, the composite z-score in assay [4] is -4.83 (inactive); in [10] it was 0.661.
Take `C[C@]12C(=O)N(CCCCCCO)[C@@H]3C(=O)N(c4ccc(Cl)cc4)CC=CC31O[C@@H]1/C=C\CCCOC(=O)C12` (stereo not given in full): the z-score in assay [1] was -0.578; in assay [2], -1.3 (inactive); in assay [3] it was 0.423 (inactive); in assay [5], -0.0558 (inactive); in [6], -1.29 (inactive); in [7], -0.0299 (inactive). The z-score is 0.692 (inactive) in assay [8] and 1.05 in assay [9]. Moreover, the composite z-score in [4] was -0.699 (inactive); in assay [10], -0.235.
